# Measured values taken from paper PMC7862700, “An all-to-all approach to the identification of sequence-specific readers for epigenetic DNA modifications on cytosine”.
# What was measured:
# Assay in all cases: DAPPL (digital affinity profiling via proximity ligation, sequencing); 10 mM Tris-HCl pH 7.5, 50 mM NaCl, 1 mM DTT, 4% glycerol, room temperature, 30 min; GST-TFs on glutathione beads, 16-mer random dsDNA library, 0.1% formaldehyde crosslink after washing; high values mean tight binding
# [1] = biological target: T1, FEV (Homo sapiens, UniProt Q99581 1-238); conditions: protein: recombinant; tags: N-terminal GST; dsDNA, one strand shown
# T1 sequence: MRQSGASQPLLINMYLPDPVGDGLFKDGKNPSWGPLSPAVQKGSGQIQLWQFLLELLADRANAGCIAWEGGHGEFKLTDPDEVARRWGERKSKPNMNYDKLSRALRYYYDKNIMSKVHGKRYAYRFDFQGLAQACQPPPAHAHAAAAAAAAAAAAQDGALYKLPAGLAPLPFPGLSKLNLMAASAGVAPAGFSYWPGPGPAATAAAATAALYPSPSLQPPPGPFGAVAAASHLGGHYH
# Procedure, shortened: (§1)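 Binding signal is each hexamer's read frequency for a factor divided by its frequency in the tag-only sample. The factors were GST-fused human transcription factors from yeast, captured on glutathione beads, DNA-barcoded and pooled with that sample. Pools were incubated with 200 nmole of a random double-stranded 16-mer DNA library in Tris/NaCl/DTT/glycerol buffer at room temperature for 30 min, then washed, crosslinked with 0.1% formaldehyde, proximity-ligated with BsaI/T4 ligase (1 h, 37 °C), PCR-amplified and sequenced on an Illumina NextSeq500.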
# [2] = biological target: ETV5 (Homo sapiens, UniProt P41161 1-510); conditions: protein: recombinant; tags: N-terminal GST; dsDNA, one strand shown
# Procedure, shortened: as §1
# [3] = biological target: HSF1 (Homo sapiens, UniProt Q00613 1-529); conditions: protein: recombinant; tags: N-terminal GST; chain copies: 3; dsDNA, one strand shown
# Procedure, shortened: as §1
# [4] = biological target: T2, SPIC (Homo sapiens, UniProt Q8N5J4 1-248); conditions: protein: recombinant; tags: N-terminal GST; dsDNA, one strand shown
# T2 sequence: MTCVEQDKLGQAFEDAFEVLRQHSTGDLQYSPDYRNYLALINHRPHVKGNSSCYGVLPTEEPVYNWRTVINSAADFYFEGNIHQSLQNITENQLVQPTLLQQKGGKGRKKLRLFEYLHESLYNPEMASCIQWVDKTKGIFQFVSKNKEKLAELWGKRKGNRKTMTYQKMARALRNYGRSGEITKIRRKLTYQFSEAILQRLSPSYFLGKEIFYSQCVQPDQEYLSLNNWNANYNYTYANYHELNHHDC
# Procedure, shortened: as §1
# [5] = biological target: ELF4 (Homo sapiens, UniProt Q99607 1-663); conditions: protein: recombinant; tags: N-terminal GST; dsDNA, one strand shown
# Procedure, shortened: as §1
# [6] = biological target: T3, ELK4 (Homo sapiens, UniProt P28324-2 1-405); conditions: protein: recombinant; tags: N-terminal GST; dsDNA, one strand shown
# T3 sequence: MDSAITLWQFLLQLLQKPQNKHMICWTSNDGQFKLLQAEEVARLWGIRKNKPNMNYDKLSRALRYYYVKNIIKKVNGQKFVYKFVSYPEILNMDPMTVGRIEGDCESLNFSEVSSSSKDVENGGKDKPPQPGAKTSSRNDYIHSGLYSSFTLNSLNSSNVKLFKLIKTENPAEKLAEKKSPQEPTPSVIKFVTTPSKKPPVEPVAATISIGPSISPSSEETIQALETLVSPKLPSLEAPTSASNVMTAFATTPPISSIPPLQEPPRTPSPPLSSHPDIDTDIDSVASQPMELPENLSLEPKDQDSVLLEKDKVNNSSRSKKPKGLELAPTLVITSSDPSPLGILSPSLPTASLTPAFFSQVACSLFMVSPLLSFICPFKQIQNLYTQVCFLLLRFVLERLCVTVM
# Procedure, shortened: as §1
# [7] = biological target: T4, ETV2 (Homo sapiens, UniProt O00321 1-342); conditions: protein: recombinant; tags: N-terminal GST; dsDNA, one strand shown
# T4 sequence: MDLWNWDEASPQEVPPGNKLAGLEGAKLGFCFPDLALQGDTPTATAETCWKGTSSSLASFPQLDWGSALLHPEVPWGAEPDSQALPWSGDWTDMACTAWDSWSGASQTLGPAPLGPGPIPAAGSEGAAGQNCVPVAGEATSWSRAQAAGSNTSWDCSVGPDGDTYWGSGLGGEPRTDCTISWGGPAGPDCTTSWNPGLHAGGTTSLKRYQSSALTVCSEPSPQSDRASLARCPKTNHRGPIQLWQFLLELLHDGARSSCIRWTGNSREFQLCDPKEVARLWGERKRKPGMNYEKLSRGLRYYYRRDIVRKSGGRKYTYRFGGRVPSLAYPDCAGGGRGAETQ
# Procedure, shortened: as §1
# [8] = biological target: T5, ELF3 (Homo sapiens, UniProt P78545 1-371); conditions: protein: recombinant; tags: N-terminal GST; dsDNA, one strand shown
# T5 sequence: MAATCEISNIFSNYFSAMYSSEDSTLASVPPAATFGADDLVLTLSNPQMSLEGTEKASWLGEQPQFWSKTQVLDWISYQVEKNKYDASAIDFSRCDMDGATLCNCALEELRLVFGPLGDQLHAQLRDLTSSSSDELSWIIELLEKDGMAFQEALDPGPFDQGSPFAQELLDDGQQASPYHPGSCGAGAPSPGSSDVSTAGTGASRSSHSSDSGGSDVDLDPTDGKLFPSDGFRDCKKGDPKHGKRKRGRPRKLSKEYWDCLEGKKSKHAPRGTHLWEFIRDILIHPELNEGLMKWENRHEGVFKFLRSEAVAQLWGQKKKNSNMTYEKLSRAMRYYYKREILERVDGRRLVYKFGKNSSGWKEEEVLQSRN
# Procedure, shortened: as §1
# [9] = biological target: CRX (Homo sapiens, UniProt O43186 1-299); conditions: protein: recombinant; tags: N-terminal GST; dsDNA, one strand shown
# Procedure, shortened: as §1
# [10] = biological target: ETV1 (Homo sapiens, UniProt P50549 1-477); conditions: protein: recombinant; tags: N-terminal GST; dsDNA, one strand shown
# Procedure, shortened: as §1
# [11] = biological target: T6, ERF (Homo sapiens, UniProt P50548 1-548); conditions: protein: recombinant; tags: N-terminal GST; dsDNA, one strand shown
# T6 sequence: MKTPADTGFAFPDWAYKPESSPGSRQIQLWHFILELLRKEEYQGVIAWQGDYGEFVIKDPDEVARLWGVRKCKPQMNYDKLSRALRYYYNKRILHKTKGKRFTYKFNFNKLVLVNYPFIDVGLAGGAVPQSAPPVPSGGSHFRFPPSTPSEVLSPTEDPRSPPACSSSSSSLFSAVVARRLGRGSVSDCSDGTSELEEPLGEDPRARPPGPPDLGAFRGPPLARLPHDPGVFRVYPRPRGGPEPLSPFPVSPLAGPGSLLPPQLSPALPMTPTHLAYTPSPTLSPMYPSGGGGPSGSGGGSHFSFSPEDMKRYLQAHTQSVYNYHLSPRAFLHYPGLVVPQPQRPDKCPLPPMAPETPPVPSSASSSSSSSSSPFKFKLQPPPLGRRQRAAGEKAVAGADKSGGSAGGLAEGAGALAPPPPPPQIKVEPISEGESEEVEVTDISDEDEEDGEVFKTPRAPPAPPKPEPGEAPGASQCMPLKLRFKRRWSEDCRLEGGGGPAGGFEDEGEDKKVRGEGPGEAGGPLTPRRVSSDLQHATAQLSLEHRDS
# Procedure, shortened: as §1
# [12] = biological target: T7, ETV3L (Homo sapiens, UniProt Q6ZN32 1-361); conditions: protein: recombinant; tags: N-terminal GST; dsDNA, one strand shown
# T7 sequence: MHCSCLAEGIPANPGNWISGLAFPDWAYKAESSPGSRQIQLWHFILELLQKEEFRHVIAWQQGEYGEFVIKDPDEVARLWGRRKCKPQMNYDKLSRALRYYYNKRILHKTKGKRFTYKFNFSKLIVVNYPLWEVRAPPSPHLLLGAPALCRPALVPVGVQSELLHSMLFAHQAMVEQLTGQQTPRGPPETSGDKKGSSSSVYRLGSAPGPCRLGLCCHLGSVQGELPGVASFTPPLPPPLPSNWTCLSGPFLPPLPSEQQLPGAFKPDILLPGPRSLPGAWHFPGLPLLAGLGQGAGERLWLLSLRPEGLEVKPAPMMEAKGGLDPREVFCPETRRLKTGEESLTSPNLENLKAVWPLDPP
# Procedure, shortened: as §1
# [13] = biological target: T8, ETS2 (Homo sapiens, UniProt P15036 1-469); conditions: protein: recombinant; tags: N-terminal GST; dsDNA, one strand shown
# T8 sequence: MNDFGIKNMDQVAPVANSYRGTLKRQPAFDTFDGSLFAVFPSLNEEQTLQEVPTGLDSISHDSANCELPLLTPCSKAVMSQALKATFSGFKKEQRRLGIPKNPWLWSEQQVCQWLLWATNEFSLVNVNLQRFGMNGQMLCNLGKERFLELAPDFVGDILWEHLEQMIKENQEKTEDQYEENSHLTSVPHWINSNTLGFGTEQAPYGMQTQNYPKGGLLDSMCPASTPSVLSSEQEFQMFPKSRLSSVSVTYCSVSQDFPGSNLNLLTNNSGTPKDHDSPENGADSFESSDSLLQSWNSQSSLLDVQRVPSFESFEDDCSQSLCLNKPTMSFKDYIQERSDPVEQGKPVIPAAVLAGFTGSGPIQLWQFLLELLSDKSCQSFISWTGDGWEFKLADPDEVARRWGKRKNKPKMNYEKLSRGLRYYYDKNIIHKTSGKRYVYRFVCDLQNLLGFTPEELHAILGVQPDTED
# Procedure, shortened: as §1
# [14] = biological target: T9, SPDEF (Homo sapiens, UniProt O95238 1-335); conditions: protein: recombinant; tags: N-terminal GST; dsDNA, one strand shown
# T9 sequence: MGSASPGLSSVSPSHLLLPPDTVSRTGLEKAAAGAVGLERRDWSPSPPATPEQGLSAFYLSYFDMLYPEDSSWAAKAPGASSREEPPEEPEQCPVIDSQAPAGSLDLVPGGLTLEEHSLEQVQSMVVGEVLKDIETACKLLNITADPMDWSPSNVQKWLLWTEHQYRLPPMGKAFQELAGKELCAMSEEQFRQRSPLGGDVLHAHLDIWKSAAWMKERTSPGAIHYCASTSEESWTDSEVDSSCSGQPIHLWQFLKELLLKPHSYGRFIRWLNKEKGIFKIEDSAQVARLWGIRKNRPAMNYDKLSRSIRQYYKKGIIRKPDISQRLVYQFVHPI
# Procedure, shortened: as §1
# [15] = biological target: T10, ETV7 (Homo sapiens, UniProt Q9Y603 1-341); conditions: protein: recombinant; tags: N-terminal GST; dsDNA, one strand shown
# T10 sequence: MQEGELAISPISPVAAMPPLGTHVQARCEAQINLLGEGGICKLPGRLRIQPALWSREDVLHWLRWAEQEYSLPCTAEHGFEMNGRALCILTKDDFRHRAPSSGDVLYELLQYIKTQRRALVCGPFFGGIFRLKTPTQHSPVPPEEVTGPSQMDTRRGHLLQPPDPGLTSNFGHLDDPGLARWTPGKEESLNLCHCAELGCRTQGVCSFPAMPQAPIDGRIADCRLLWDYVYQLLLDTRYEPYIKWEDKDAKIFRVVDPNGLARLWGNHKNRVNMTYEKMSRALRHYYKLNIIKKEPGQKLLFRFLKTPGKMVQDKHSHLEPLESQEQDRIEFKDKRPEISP
# Procedure, shortened: as §1
# [16] = biological target: T11, ELF5 (Homo sapiens, UniProt Q9UKW6-2 1-255); conditions: protein: recombinant; tags: N-terminal GST; dsDNA, one strand shown
# T11 sequence: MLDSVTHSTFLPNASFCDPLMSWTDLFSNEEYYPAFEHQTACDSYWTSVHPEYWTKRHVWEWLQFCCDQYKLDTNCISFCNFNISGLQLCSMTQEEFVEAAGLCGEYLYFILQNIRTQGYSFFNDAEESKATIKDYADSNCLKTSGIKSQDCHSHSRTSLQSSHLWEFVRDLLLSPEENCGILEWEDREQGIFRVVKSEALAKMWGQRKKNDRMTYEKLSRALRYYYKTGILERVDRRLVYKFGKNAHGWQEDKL
# Procedure, shortened: as §1
# [17] = biological target: T12, ETV3 (Homo sapiens, UniProt P41162-2 1-143); conditions: protein: recombinant; tags: N-terminal GST; dsDNA, one strand shown
# T12 sequence: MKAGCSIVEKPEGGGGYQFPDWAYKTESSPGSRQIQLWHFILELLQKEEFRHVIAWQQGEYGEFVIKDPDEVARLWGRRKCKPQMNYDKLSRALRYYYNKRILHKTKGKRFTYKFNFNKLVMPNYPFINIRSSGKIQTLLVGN
# Procedure, shortened: as §1
# [18] = biological target: ETV6 (Homo sapiens, UniProt P41212 1-452); conditions: protein: recombinant; tags: N-terminal GST; dsDNA, one strand shown
# Procedure, shortened: as §1
# ELF4, sequence (Q99607 whole entry): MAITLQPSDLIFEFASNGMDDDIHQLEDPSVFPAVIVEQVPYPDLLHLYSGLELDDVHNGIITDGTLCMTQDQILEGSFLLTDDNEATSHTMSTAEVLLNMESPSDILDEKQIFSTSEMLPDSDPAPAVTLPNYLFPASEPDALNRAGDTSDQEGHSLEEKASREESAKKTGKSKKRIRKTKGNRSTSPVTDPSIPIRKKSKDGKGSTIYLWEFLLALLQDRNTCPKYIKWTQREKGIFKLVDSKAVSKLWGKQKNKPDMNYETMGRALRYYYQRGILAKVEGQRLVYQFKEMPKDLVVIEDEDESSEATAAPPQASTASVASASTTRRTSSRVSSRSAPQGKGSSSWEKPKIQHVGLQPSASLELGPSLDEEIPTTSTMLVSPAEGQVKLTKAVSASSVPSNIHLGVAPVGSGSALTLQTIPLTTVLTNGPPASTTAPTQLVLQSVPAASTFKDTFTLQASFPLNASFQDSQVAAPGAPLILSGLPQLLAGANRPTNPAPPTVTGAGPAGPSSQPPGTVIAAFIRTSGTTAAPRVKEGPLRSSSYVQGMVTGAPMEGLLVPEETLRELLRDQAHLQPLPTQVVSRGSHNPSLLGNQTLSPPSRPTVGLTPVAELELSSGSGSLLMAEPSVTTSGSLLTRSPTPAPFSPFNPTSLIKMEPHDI
# ETV5, sequence (P41161 whole entry): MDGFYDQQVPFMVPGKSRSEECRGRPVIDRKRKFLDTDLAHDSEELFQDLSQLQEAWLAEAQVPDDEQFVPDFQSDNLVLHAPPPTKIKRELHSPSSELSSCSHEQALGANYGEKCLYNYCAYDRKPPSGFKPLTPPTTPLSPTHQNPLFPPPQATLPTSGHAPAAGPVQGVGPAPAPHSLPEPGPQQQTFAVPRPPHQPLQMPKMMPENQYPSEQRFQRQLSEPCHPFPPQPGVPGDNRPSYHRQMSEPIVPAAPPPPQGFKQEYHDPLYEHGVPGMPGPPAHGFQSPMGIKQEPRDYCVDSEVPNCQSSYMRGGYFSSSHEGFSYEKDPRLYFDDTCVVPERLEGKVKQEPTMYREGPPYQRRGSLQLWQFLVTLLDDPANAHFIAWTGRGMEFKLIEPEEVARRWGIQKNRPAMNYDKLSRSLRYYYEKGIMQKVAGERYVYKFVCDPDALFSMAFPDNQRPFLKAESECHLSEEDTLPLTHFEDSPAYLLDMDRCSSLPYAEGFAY
# ETV1, sequence (P50549 whole entry): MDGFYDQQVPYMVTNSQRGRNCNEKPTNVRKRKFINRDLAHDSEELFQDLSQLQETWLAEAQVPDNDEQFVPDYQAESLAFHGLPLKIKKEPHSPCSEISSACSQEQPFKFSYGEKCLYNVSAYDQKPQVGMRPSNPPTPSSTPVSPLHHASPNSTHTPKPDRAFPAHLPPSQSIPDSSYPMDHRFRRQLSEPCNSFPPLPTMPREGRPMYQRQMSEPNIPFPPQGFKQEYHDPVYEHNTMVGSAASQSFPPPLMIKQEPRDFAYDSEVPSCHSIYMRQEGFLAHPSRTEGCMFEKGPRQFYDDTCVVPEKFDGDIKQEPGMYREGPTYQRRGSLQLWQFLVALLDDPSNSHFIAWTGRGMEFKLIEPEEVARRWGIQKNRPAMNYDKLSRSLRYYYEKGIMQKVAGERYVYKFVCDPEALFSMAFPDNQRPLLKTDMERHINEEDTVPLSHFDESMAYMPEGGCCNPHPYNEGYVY
# CRX, sequence (O43186 whole entry): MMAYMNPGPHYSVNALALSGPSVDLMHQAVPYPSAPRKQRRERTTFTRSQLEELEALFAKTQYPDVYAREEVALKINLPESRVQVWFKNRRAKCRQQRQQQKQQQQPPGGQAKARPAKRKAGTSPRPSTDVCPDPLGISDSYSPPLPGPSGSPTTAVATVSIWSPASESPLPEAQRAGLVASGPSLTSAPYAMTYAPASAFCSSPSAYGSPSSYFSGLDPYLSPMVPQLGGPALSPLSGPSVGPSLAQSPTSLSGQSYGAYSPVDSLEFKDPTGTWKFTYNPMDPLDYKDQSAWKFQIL
# ETV6, sequence (P41212 whole entry): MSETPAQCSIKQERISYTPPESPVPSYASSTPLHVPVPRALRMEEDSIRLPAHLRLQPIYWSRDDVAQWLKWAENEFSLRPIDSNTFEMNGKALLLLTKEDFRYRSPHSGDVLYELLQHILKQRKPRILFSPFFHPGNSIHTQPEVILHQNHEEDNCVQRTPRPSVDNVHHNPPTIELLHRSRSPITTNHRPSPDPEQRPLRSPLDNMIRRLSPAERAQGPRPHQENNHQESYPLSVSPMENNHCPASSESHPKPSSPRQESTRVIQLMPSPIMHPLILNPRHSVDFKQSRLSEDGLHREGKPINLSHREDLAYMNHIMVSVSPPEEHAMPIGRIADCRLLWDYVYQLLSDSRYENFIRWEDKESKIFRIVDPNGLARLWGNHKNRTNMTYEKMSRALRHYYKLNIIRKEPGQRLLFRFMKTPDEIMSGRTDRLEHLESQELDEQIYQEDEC
# HSF1, sequence (Q00613 whole entry): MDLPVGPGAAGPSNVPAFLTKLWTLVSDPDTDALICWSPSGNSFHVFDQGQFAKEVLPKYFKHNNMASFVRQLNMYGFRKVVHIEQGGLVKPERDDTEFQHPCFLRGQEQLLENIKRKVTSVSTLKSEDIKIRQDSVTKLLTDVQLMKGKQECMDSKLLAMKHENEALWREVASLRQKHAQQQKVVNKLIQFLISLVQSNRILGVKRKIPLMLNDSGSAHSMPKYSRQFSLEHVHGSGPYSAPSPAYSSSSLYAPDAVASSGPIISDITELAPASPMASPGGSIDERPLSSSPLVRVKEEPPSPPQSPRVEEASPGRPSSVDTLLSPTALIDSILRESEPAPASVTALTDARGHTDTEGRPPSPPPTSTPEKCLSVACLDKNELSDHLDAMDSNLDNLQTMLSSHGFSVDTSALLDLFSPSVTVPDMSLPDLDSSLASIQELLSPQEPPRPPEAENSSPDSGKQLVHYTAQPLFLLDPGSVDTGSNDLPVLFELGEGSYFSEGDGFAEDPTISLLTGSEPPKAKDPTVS
sequence,measurement,setting,value
TCTCGT,binding signal,[1],"1.21 fold enrichment (6-mer frequency, TF over GST control)"
same,binding signal,[2],"1.1 fold enrichment (6-mer frequency, TF over GST control)"
same,binding signal,[3],"2.01 fold enrichment (6-mer frequency, TF over GST control)"
same,binding signal,[4],"1.31 fold enrichment (6-mer frequency, TF over GST control)"
same,binding signal,[5],"1.24 fold enrichment (6-mer frequency, TF over GST control)"
same,binding signal,[6],"1.3 fold enrichment (6-mer frequency, TF over GST control)"
same,binding signal,[7],"1.27 fold enrichment (6-mer frequency, TF over GST control)"
same,binding signal,[8],"1.65 fold enrichment (6-mer frequency, TF over GST control)"
same,binding signal,[9],"1.35 fold enrichment (6-mer frequency, TF over GST control)"
same,binding signal,[10],"1.27 fold enrichment (6-mer frequency, TF over GST control)"
same,binding signal,[11],"1.16 fold enrichment (6-mer frequency, TF over GST control)"
same,binding signal,[12],"1.21 fold enrichment (6-mer frequency, TF over GST control)"
same,binding signal,[13],"1.34 fold enrichment (6-mer frequency, TF over GST control)"
same,binding signal,[14],"1.15 fold enrichment (6-mer frequency, TF over GST control)"
same,binding signal,[15],"1.2 fold enrichment (6-mer frequency, TF over GST control)"
same,binding signal,[16],"1.24 fold enrichment (6-mer frequency, TF over GST control)"
same,binding signal,[17],"1.03 fold enrichment (6-mer frequency, TF over GST control)"
same,binding signal,[18],"1.18 fold enrichment (6-mer frequency, TF over GST control)"
